Bioassay records: PubChem, National Center for Advancing Translational Sciences (NCATS)
HADH2 inhib: qHTS Assay for Inhibitors of HADH2 (Hydroxyacyl-Coenzyme A Dehydrogenase, Type II) | recombinant HADH2, NADH fluorescence, beta-hydroxybutyryl-CoA | 3-hydroxyacyl-CoA dehydrogenase type-2 (Homo sapiens), Q99714 | Potency, µM (titrated, usually from 57.1 µM), most hits filed as inhibitors | 73,000 compounds, 3.4% hits | AID 886, 2007; further: nearly all actives have a fitted effect of over 60% in size
Target sequence (Q99714 whole entry, looked up, one chain of several): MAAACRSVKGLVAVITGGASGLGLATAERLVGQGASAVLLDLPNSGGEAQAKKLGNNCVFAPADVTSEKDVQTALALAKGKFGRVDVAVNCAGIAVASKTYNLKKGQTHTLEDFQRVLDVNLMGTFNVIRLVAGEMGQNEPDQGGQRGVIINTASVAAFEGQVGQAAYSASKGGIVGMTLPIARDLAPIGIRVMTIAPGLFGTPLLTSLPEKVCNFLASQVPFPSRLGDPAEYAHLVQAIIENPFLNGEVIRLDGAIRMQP
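Activity measured as NADH fluorescence gain (360/450 nm), taken as the change between first and last reads of a 4-min kinetic run. Conditions: pH 9.0 Tris buffer, 20 nM E. coli-expressed His-tagged enzyme, 1 mM NAD+, 90 uM beta-hydroxybutyryl-CoA; 15-min compound preincubation.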
4MU fluor: qHTS Assay for Spectroscopic Profiling in 4-MU Spectral Region | compound autofluorescence, 340/450 nm, 4-MU equivalents; hits give high values | max dye-equivalent concentration, M | 59,000 compounds, 11% hits | AID 589, 2007; in the data active means max dye-equivalent concentration above about 10 nM; inconclusive means mostly about 1.1 nM to 9.6 nM
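Compounds in 100 mM Tris, pH 8.0, incubated 15 min at room temperature, then fluorescence read at 340 nm excitation/450 nm emission. Signal converted to 4-MU dye-equivalent concentration using an on-plate six-point 4-MU standard curve.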
CRE-bla Fsk: Cell signaling CRE-BLA (Fsk stim); CHO CRE-bla reporter (cAMP response element driving beta-lactamase), forskolin EC10, beta-lactamase ratio; Potency, µM (doses to about 38.2 µM), hits mostly activators; 71,000 compounds, 2.5% hits; active means well fitted activation curve with a large enough effect in the signal ratio, with a control signal flat, not every such curve was filed as active; inconclusive means small, poorly fitted or top-dose-only effect, or effect the other way, or a change in a side signal; the % refers to the signal ratio
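qHTS titration format; CRE-bla CHO reporter; stimulus EC10 NKH 477, a water-soluble forskolin. Read: CCF4 460/530 nm ratio. Potency expressed as AC50 for activators or inhibitors.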
HSD17B inhib: qHTS Assay for Inhibitors of HSD17B4, hydroxysteroid (17-beta) dehydrogenase 4; 3-hydroxyacyl-CoA dehydrogenase type-2 (Homo sapiens), Q99714; recombinant HSD17B10, NADH fluorescence kinetic; Potency, µM (highest dose often 57.1 µM), actives largely listed as inhibitors; 75,000 compounds, 7.6% hits; AID 893, 2007;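 further: the protocol describes HADH2 (HSD17B10) and not the HSD17B4 of the title; nearly all actives have a fitted effect of over 70% in size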
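His-tagged E. coli-expressed HADH2 at 20 nM in 100 mM Tris-HCl pH 9.0 with 0.01 % Tween-20, preincubated 15 min with compound at room temperature. Reaction with 1 mM NAD+ and 90 uM beta-hydroxybutyryl coenzyme A; NADH fluorescence (360/450 nm) read kinetically over 4 min, last minus first point.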
A350 fluor: qHTS Assay for Spectroscopic Profiling in A350 Spectral Region; max dye-equivalent concentration, M; Compound autofluorescence, 340/450 nm, Alexa 350 dye-equivalents; hits give high values; AID 590, 2007; 59,000 compounds, 11% hits; in the data active means max dye-equivalent concentration above about 10 nM; inconclusive means mostly about 1.1 nM to 9.6 nM
AID923: qHTS Assay for Allosteric/Competitive Inhibitors of Caspase-1: Spectroscopic Profiling in AFC Spectral Region. compound fluorescence, AFC spectral region (405/520 nm). 75,000 compounds, 1.1% hits. Potency, µM (highest dose often 57.5 µM), usual class: activators
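Compound autofluorescence profiled at 405 nm ex/520 nm em during kinetic caspase 1 run (50 nM enzyme, 5 uM Ac-WEHD-AFC, HEPES pH 7.5, 10 mM DTT). Titration up to 57 uM; baseline from regression intercept, normalized to AFC standard curve.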
Numbers stand for hits; - = inactive; ? = inconclusive; . = not tested or not shown; [ ] = dose if it differs, or a comment. Most compounds without a hit are left out; they make up all but 14% or so of the library. Unless noted, the call rests on the fitted dose curve; in most records, active means well fitted curve in the direction sought with a large enough effect; inconclusive means small, poorly fitted or top-dose-only effect, or another doubt; inactive means no such curve, though single readings can be large; an effect the other way counts as inactive or inconclusive.

SMILES	HADH2 inhib	4MU fluor	CRE-bla Fsk	HSD17B inhib	A350 fluor	AID923
Nc1c(C(=O)NC2CCCCC2)nsc1C(=O)OCC(=O)NC1CCCCC1	-	1.6e-07M	?	?	1.3e-07M	-
O=S1(=O)N=C(Nc2ccc(S(=O)(=O)N3CCCCC3)cc2)c2ccccc21	?	1.5e-08M	-	?	1.3e-08M	-
CC(NC(=O)Cc1ccccc1)c1nc2ccccc2[nH]1 (stereo not given)	-	.	-	-	.	-
COc1ccc(C2C3=C(CC(C)(C)CC3=O)Oc3ncn(CC(C)C)c(=N)c32)cc1 (stereo not given)	-	-	?	-	?	-
O=S(=O)(Nc1nc2ccccc2nc1NCc1ccco1)c1cccs1	-	3.4e-08M	-	-	4.5e-08M	-
Cc1cccc(CNc2ncncc2-c2cccc(C#N)c2)c1	-	-	-	-	-	-
Cn1c(NCc2ccco2)nc2ccccc21	-	?	?	-	?	-
O=S(=O)(c1cccs1)N1CCN(Cc2nc3ccccc3s2)CC1	-	-	-	-	-	-
COCCN1CN(S(=O)(=O)c2ccccc2)c2nc3ccccc3nc21	-	4.5e-08M	?	?	5.7e-08M	-
c1ccc(-c2csc(Nc3nc(N4CCOCC4)nc(N4CCOCC4)n3)n2)cc1	-	.	2µM	-	.	-
CC(=O)OCc1ccco1	-	.	-	-	.	-
CS(=O)(=O)N1CCC[C@@]2(CCN(C(=O)Nc3ccccc3)C2)C1	-	-	-	-	-	-
CCOC(=O)c1c(N)n[nH]c1-c1ccc(OC)cc1	-	-	-	-	-	-
C[C@@H](C[C@H](N)C(=O)O)C(=O)O	-[11.4 µM]	-	-[7.6 µM]	-[11.4 µM]	-	-[11.5 µM]
CCOc1ccc2c(ccc(/C=C\c3cc(C)c4cccnc4c3O)[n+]2C)c1	-[11.4 µM]	1.2e-08M	-[7.6 µM]	-[11.4 µM]	1.4e-08M	-[11.5 µM]
CC1(C)CC(=O)C2=C(C1)Nc1[nH]n(-c3ccccc3)c(=O)c1C2c1ccc2c(c1)OCO2 (stereo not given)	-	-	-	-	-	-
CCOC(=O)c1sc(-c2ccc(OC)cc2)cc1N	-	2.5e-08M	-	?	2.3e-08M	-
CC(C)CO/N=C1/C[C@@H](O)[C@@H](O)[C@@H]2[C@H]3C(=O)N(c4ccc(F)cc4F)C(=O)[C@@H]3CC[C@@H]12	-[11.4 µM]	.	.	-[11.4 µM]	.	-[11.5 µM]
O=C(c1csnn1)N1CCC2(CC1)CN(c1ccncc1)C2	-	-	-	-	-	-
Nc1nc(Cl)nc2c1ncn2[C@@H]1O[C@@H](CO)[C@@H](O)[C@H]1O	-	-	?	-	-	-
C=CCNc1nc2ccccc2nc1NS(=O)(=O)c1cccs1	-	4e-08M	-	-	5.2e-08M	-
CCCCNC(=O)C(c1ccc(OCC(=O)OC)c(C(=O)OC)c1)N(CCc1ccccn1)C(=O)CCCCCN1C(=O)NC(c2ccc(-c3ccccc3)cc2)C(C(=O)OCc2ccccc2)=C1C (stereo not given)	-	.	?	-	.	-
COc1ccc(-c2nnc(NC(=O)c3cc(C)on3)s2)cc1	-	-	-	-	?	-
N#C/C(=C(/N)Sc1ccc(N)cc1)c1ccccc1C(F)(F)F	?	.	.	-	.	-
C#CCCCO/N=C1/[C@H]2O[C@@H]2[C@@H](O)[C@H]2[C@H]1CCn1c(=O)n(C)c(=O)n12	-[11.4 µM]	.	.	-[11.4 µM]	.	-[11.5 µM]
Cc1cc(-c2csc(N)n2)c(C)n1CCc1ccccc1	?	-	?	16µM	-	-
O=C1C2C3C=CC(CO)(O3)C2C(=O)N1c1ccccc1-c1ccccc1 (stereo not given)	?	.	?	10µM	.	-
